The values that follow come from PubChem BioAssay (NCATS).

For one test, the system named is CRL-7250. The test can be described thus: Cytotoxic Profiling of Annotated Libraries Using Quantitative High-Throughput Screening (AID 1296008). On max response: on the % scale 0 is the no-effect control and ±100 the full control effect. To be noted: Five cell lines viability, CellTiter-Glo ATP luminescence, 48-72 h; max response: stronger effect = lower value. In a few lines:
(§1)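 Cells exposed to compounds for 48 or 72 hr at 37 degrees Celsius. Viability read as ATP-coupled luminescence with CellTiter-Glo after 10 min at room temperature.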

A further test deals with HEK293. Described as above. To be noted: Five cell lines viability, CellTiter-Glo ATP luminescence, 48-72 h; max response: stronger effect = lower value. In a few lines: as §1
Test [1] concerns HaCat. Described as above. To be noted: Five cell lines viability, CellTiter-Glo ATP luminescence, 48-72 h; max response: stronger effect = lower value. In a few lines: as §1
The test system of the next test is KB-3-1. The test is described as above. Conditions: Five cell lines viability, CellTiter-Glo ATP luminescence, 48-72 h; max response: stronger effect = lower value. In a few lines: as §1
A further test has as its system NIH3T3. The test is described as above. To be noted: Five cell lines viability, CellTiter-Glo ATP luminescence, 48-72 h; max response: stronger effect = lower value. In a few lines:
as §1

In another test the test system is MCC-13. The test can be described thus: qHTS assay to identify novel small-molecules to repurpose for Merkel cell carcinoma treatment (AID 1296009). To be noted: MCC and control cell lines, CellTiter-Glo viability, 72 h; series mostly up to 46 µM. In a few lines:
(§2)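 Cells were treated for 72 hr at 37 degree celsius with compounds in 8- or 11-point dose response. Viability was read by CellTiter-Glo luminescence, normalized to no-cell (cytotoxicity) and DMSO controls.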

In a further test the test system is MCC-26. Described as above. Conditions: MCC and control cell lines, CellTiter-Glo viability, 72 h; series mostly up to 46 µM. In a few lines: as §2
A further test concerns HEK293T. The test is described as above. To be noted: MCC and control cell lines, CellTiter-Glo viability, 72 h; at 44.8 µM (top of the series) unless noted. In a few lines:
as §2

Another test has as its system W2. The test can be described thus: qHTS profiling for inhibitors of Plasmodium falciparum proliferation (AID 504749). Conditions: P. falciparum in erythrocytes, SYBR Green DNA, 72 h; series mostly up to 28.7 µM. In a few lines: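 P. falciparum-infected erythrocytes (0.3% parasitemia, 2.5% hematocrit) incubated with compound 72 h at 37 C, 5% CO2. Parasite DNA detected by SYBR Green after lysis, overnight at room temperature; normalised to 0.29 uM artemisinin and DMSO.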

Test [2] has as its system HACAT. The test can be described thus: qHTS assay to identify novel small-molecules to repurpose for Merkel cell carcinoma treatment (AID 1296009). Conditions: MCC and control cell lines, CellTiter-Glo viability, 72 h; at 44.8 µM (top of the series) unless noted. In a few lines:
as §2

SMILES strings stand for the structures. Values joined by “and” are separate entries in the source; they are usually repeats but may differ in a detail not shown here. Equal entries are not always repeated. Records with an inconclusive call do not appear. Values without a mark were called inactive. Active and inactive are the calls of the source. The call rests on the fitted dose curve; in most records, active means well fitted inhibition curve with a large enough effect; inconclusive means small, poorly fitted or top-dose-only effect; inactive means flat fitted curve, though single readings scatter.
Further: nearly all actives have a fitted effect of over 60% in size.
Potency means the concentration at half of the fitted maximal effect.

`C[Se]CCC(N)C(=O)O` (stereo not drawn): the max response with CRL-7250 was -3.1%; in the test on HEK293, -11.1%; with HaCat [1] it was -19.1%; in the test with KB-3-1, -9.75%. Moreover, the result with NIH3T3 was inactive. The Potency entry in the test on MCC-13 and in the test with MCC-26 was “inactive” throughout.
As to `O=C1NC(=O)C(c2ccccc2[N+](=O)[O-])=C1Nc1ccc(O)c(Cl)c1`, the max response is -2.05% in the test on CRL-7250 and -25.3% with HaCat [1]. Also, the result in the test on HEK293, with KB-3-1, with NIH3T3 and in the test on HEK293T was inactive. Besides, the Potency entry with MCC-13 and in the test with MCC-26 was “inactive” each time.
In the case of `CCCOc1ccc2nc(NC(=O)OC)[nH]c2c1`, the Potency result with W2 is “inactive”. Further, the Potency with CRL-7250 was 668 nM (active) and 132 nM (active); with HEK293, 150 nM (active); with KB-3-1, 0.731 µM (active); in the test with MCC-13, 0.188 µM (active). Further, the compound was called inactive with HaCat [1] and with HACAT [2].
For `Nc1ccc(S(N)(=O)=O)cc1`, the Potency result in the test with W2, in the test with MCC-13 and in the test with MCC-26 was “inactive” in each case. Besides, the max response with CRL-7250 was -3.82% and 0.627%; in the test with HEK293, 0.928% and -22.2%; with NIH3T3, -7.64%. The compound was classed as inactive in the test with HaCat [1], with NIH3T3 and in the test with HACAT [2].
`Oc1ccc2ccccc2c1SSc1c(O)ccc2ccccc12`: the max response in the test with CRL-7250 was -5.27%; in the test with HEK293, -1.68%. Also, the outcome in the test on HaCat [1] and with HACAT [2] was “inactive; activator” in each case. Also, the result with NIH3T3 was inactive. The Potency entry in the test on MCC-13 and in the test with MCC-26 was “inactive” each time.
Take `O=C1c2c(O)cc(O)cc2OC(c2ccc(O)c(O)c2)C1O` (stereo not drawn): the max response with CRL-7250 is -1.4%; with HEK293, -0.947%; in the test with HaCat [1], 2.31%; in the test with NIH3T3, -9.07%. The compound was called inactive in the test on KB-3-1. For the same compound, the Potency entry in the test with MCC-13 and in the test on MCC-26 was “inactive” throughout.
For `CCC(C)(Oc1ccc(C2(c3ccc(OC(C)(CC)C(=O)O)cc3)CCCCC2)cc1)C(=O)O` (stereo not drawn), the Potency result with W2, in the test with MCC-13 and in the test on MCC-26 was “inactive” in each case. Moreover, the max response in the test with CRL-7250 is -2.28% and 2.61%; with HEK293, -7.29% and -0.679%; with NIH3T3 it was -0.924%. Further, the compound was called inactive in the test on HaCat [1], in the test with NIH3T3 and in the test with HACAT [2].
`COc1cc(Nc2c(C#N)cnc3cc(OCCCN4CCN(C)CC4)c(OC)cc23)c(Cl)cc1Cl`: the Potency in the test on CRL-7250 is 3.72 µM (active) and 6.51 µM (active); in the test with HEK293 it was 2.37 µM (active) and 4.18 µM (active) and 11.6 µM (active); in the test with HaCat [1] it was 841 nM (active) and 1.66 µM (active) and 2.31 µM (active); with NIH3T3, 9.44 µM (active) and 1.18 µM (active) and 8.2 µM (active).
Turning to `CCOC(=O)C1=C(O)C(=O)N(Cc2ccccc2)C1`, the max response was 2.77% with CRL-7250, -14.6% with HEK293, 2.45% with HaCat [1] and 3.01% with KB-3-1. In addition, the compound was called inactive with NIH3T3. Besides, the Potency result in the test with MCC-13 and with MCC-26 was “inactive” throughout.
Consider `COC(=O)C1=C(C)NC(C)=C(C(=O)OC(C)C)C1c1cccc2nonc12` (stereo not drawn), for which the max response in the test on CRL-7250 is -24.3%; in the test with HEK293, -10.7%; in the test with HaCat [1], -5.13% and 3.88%; with KB-3-1, 5.12% and -6.21%; in the test with NIH3T3, 1.63%. The Potency entry in the test on MCC-13 and in the test with MCC-26 was “inactive” each time.
In the case of `CC(C)[N+]1(C)[C@@H]2CC[C@H]1CC(OC(=O)C(CO)c1ccccc1)C2` (stereo partly drawn), the max response with CRL-7250 is 2.83%; in the test on HEK293, -4.08%; with KB-3-1, 9.75% and 15.3%. In addition, the outcome with HaCat [1], in the test with NIH3T3 and with HACAT [2] was inactive. The Potency entry with MCC-13 and in the test with MCC-26 was “inactive” each time.
For the compound `NS(=O)(=O)c1cc(C(=O)O)c(NCc2ccco2)cc1Cl`, the max response was -5.7% and -6.17% with CRL-7250; 1.46% and -13.3% in the test with HEK293; -0.435% and 2.7% with HaCat [1]; -9.49% and -2.22% with KB-3-1; -5.6% and -3.32% in the test with NIH3T3. Also, the Potency entry in the test on MCC-13 and in the test on MCC-26 was “inactive” throughout.
Turning to `CCCCCCCCOc1ccccc1C(=O)Nc1ccc(C(=O)OCC[N+](C)(CC)CC)cc1`, the Potency in the test on W2 is 6.75 µM (active). Besides, the max response was -18.9% and -13.2% in the test with CRL-7250; -9.66% with HaCat [1]; 3.44% in the test with KB-3-1; -11.9% and 2.27% in the test on NIH3T3. The Potency result in the test on MCC-13 and in the test with MCC-26 was “inactive” each time.
Turning to `Cc1cc(Cl)ccc1OCCCC(=O)NO`, the max response with CRL-7250 is -2.51%; in the test with HaCat [1] it was 3.7%. Besides, in the test with KB-3-1, the call was inactive. Also, the Potency result in the test with MCC-13 and in the test with MCC-26 was “inactive” throughout.
For `N=C(N=C(N)N)N1CCOCC1`, the Potency result in the test on W2, in the test on MCC-13 and in the test with MCC-26 was “inactive” each time. The max response is -16.7% and 0.819% in the test on CRL-7250; -13.7% and 0.579% with HEK293; -0.0574% and 2.52% in the test with NIH3T3. Besides, the compound was classed as inactive in the test with HaCat [1] and in the test with HACAT [2].
For the compound `O=Nc1c(-c2c(O)[nH]c3cc(Br)ccc23)[nH]c2ccccc12`, the Potency in the test on HEK293 was 14800 nM (active); in the test with HaCat [1], 11.8 µM (active); in the test with KB-3-1 it was 13.2 µM (active); in the test with MCC-13, 18.7 µM (active); with MCC-26, 16.6 µM (active).
Regarding `O=C(CS(=O)Cc1ccco1)NCC=CCOc1cc(CN2CCCCC2)ccn1` (stereo not drawn), the Potency entry in the test with W2, in the test with MCC-13 and in the test on MCC-26 was “inactive” each time. Further, the outcome in the test on CRL-7250 and in the test on NIH3T3 was inactive. In addition, the max response in the test on HEK293 was -11.3%; in the test with HaCat [1], 0.787%.
With `CN1C(C(=O)Nc2ccccn2)=C(O)c2sccc2S1(=O)=O`, in the test on W2, the Potency entry is “inactive”.
On to `Cc1cccc(C#Cc2ccccc2)n1`, for which the max response is -25.8% in the test on HaCat [1], 9.05% in the test with KB-3-1 and -0.211% in the test on NIH3T3. For the same compound, the Potency result with MCC-13 and with MCC-26 was “inactive” each time.
On to `C[C@]12CCC(=O)C=C1CC[C@@H]1[C@H]2[C@@H](O)C[C@@]2(C)[C@H]1CC[C@]2(O)C(=O)CO`, for which the Potency entry with W2, in the test with MCC-13 and with MCC-26 was “inactive” throughout. The max response with CRL-7250 is -1.54%; in the test with HaCat [1], -4.53%. The compound was called inactive with HEK293, with NIH3T3 and in the test on HEK293T.
